Results taken from publication PMC7826789 (International Journal of Molecular Sciences, 2021).

Legend:
Details in all cases: Compound Concentration (nM):1000
BIKE = test system: T1, BIKE
T1 construct: gene BMP2K

BLK = test system: BLK
BMPR1A = test system: BMPR1A
BMPR1B = test system: BMPR1B
BMPR2 = test system: BMPR2
BMX = test system: BMX
BRAF(V600E) = test system: BRAF(V600E)
BRAF = test system: BRAF
BRK = test system: T2, BRK
T2 construct: gene PTK6

BRSK1 = test system: BRSK1
BRSK2 = test system: BRSK2
BTK = test system: BTK
BUB1 = test system: BUB1
CAMK1B = test system: T3, CAMK1B
T3 construct: gene PNCK

CAMK1D = test system: CAMK1D
CAMK1G = test system: CAMK1G
CAMK1 = test system: CAMK1
CAMK2A = test system: CAMK2A
CAMK2B = test system: CAMK2B
CAMK2D = test system: CAMK2D
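Note: KINOMEscan scanMAX binding as percent activity remaining versus control; lower means stronger binding.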

SMILES	Percent Control (BIKE) [%]	Percent Control (BLK) [%]	Percent Control (BMPR1A) [%]	Percent Control (BMPR1B) [%]	Percent Control (BMPR2) [%]	Percent Control (BMX) [%]	Percent Control (BRAF(V600E)) [%]	Percent Control (BRAF) [%]	Percent Control (BRK) [%]	Percent Control (BRSK1) [%]	Percent Control (BRSK2) [%]	Percent Control (BTK) [%]	Percent Control (BUB1) [%]	Percent Control (CAMK1B) [%]	Percent Control (CAMK1D) [%]	Percent Control (CAMK1G) [%]	Percent Control (CAMK1) [%]	Percent Control (CAMK2A) [%]	Percent Control (CAMK2B) [%]	Percent Control (CAMK2D) [%]
Cl.O=C(O[C@H]1CN[C@H](C#Cc2cc3ncnc(Nc4ccc5c(cnn5Cc5ccccc5)c4)c3s2)C1)N1CCOCC1 [GSK200398A]	100	100	96	90	99	98	99	91	78	100	100	77	45	69	100	100	100	94	84	95
Cl.O=C(Nc1ccc(Oc2ccc3[nH]c(NC(=O)c4ccco4)nc3c2)cc1)Nc1cc(C(F)(F)F)ccc1F [GW683134A]	100	70	73	100	98	87	13	32	100	100	98	95	95	100	100	100	59	85	79	100
NS(=O)(=O)c1ccc(Nc2ncc(-c3ccccc3)o2)cc1 [GW572399X]	100	89	100	83	100	100	80	95	100	100	100	96	80	100	100	100	78	94	100	100
COc1ccc2[nH]c3c4[nH]c5ccc(OC)cc5c4c4c(c3c2c1)C(=O)NC4=O [GW296115X]	76	71	100	56	93	99	89	86	81	10	6.2	74	29	78	64	76	80	70	100	64
CC(C)COC(=O)c1ccc2c(c1)/C(=C/Nc1ccc(S(N)(=O)=O)cc1)C(=O)N2 [GW416981X]	27	100	100	96	30	100	97	100	100	100	88	100	9.8	92	100	100	100	29	71	72
CC1=C(C(=O)Nc2ccc3[nH]ncc3c2)C(c2ccc3ccccc3c2)CC(=O)N1 (stereo not shown) [GSK270822A]	100	35	100	43	75	78	80	100	80	100	73	13	60	67	97	91	83	87	87	79
COc1ccc(COc2ccc(Cc3cnc(N)nc3N)cc2OC)cc1 [GW632580X]	94	78	100	92	94	100	91	100	100	100	55	96	100	100	95	96	100	90	96	89
COc1ccc2cc(-c3c(-c4ccncc4)nc(-c4ccc(S(C)(=O)=O)cc4C)n3C)ccc2c1 [SB-633825]	100	52	79	63	91	54	86	97	44	100	73	45	33	53	96	83	93	87	97	77
COc1cc(C=NNc2ncnc3c2cnn3-c2ccccc2)ccc1O [GW513184X]	25	16	40	20	100	100	65	77	100	54	73	100	81	100	100	100	100	97	100	100
COc1ccccc1-c1cc(/C=C2\C(=O)Nc3ncc(Br)cc32)cc(Br)c1O [GW442130X]	100	63	86	85	97	100	68	78	100	98	100	99	73	78	100	100	100	85	88	100
NS(=O)(=O)c1ccc(N/N=C2\C(=O)Nc3ccc(-c4cnco4)cc32)cc1 [GW276655]	20	63	100	94	62	100	100	86	82	100	66	50	74	76	71	85	74	56	78	72
CCc1ccc(Oc2nccc(-c3c(-c4ccc(F)cc4)ncn3C3CCNCC3)n2)cc1 [SB-242719]	100	82	87	88	82	100	100	100	94	94	100	100	73	100	86	100	90	67	63	100
NS(=O)(=O)c1ccc(N/N=C2\C(=O)Nc3ccc(C(=O)NCc4ccncc4)cc32)cc1 [GW300657X]	60	99	100	78	68	100	87	97	100	100	94	89	49	70	80	88	85	66	78	81
COc1ccc2c(-c3ccnc(Nc4cccc(OC(F)(F)F)c4)n3)cnn2n1 [GW810372X]	58	100	100	100	100	90	92	100	100	100	77	84	86	100	100	100	100	100	100	100
O=C(Nc1n[nH]c2nc(-c3ccc(O)cc3)c(Br)cc12)C1CC1 [SB-725317]	63	92	98	69	100	100	5.3	17	100	46	47	97	94	100	100	100	100	93	97	100
COc1cc(N2CCN(C(C)C)CC2)ccc1Nc1nc(Nc2ccc(F)cc2C(=O)NC[C@@H](O)CO)c2cc[nH]c2n1 [GSK1392956A]	81	99	100	88	97	100	90	94	100	100	100	100	88	60	40	75	73	69	64	87
CC1=C(C(=O)Nc2ccc3[nH]ncc3c2)C(c2ccc(Cl)c(Cl)c2)CC(=O)N1 (stereo not shown) [GSK299115A]	100	91	100	67	69	75	82	100	70	92	98	26	73	81	90	100	87	80	88	96
Cc1cc(O)cc(C)c1/C=C/c1cncc(C(N)=O)c1 [GW435821X]	100	59	64	4.4	100	100	12	23	58	94	50	100	100	100	100	100	91	100	100	100
COc1cccc(-n2ncc3c(N/N=C/c4ccncc4)ncnc32)c1 [GW784752X]	66	45	51	0.1	86	100	3.2	6.5	100	18	61	100	77	99	100	100	99	89	82	100
COc1cccc(-c2c[nH]c3c(N/N=C/c4ccncc4)ncnc23)c1 [GW814408X]	38	19	31	0.1	99	100	26	29	100	100	92	77	50	95	100	97	100	77	81	84
